Holding throughout (experiment): DAPPL (digital affinity profiling via proximity ligation, sequencing); 10 mM Tris-HCl pH 7.5, 50 mM NaCl, 1 mM DTT, 4% glycerol, room temperature, 30 min; GST-TFs on glutathione beads, 16-mer random dsDNA library, 0.1% formaldehyde crosslink after washing; high values mean tight binding
Common to all, as to details: protein: recombinant; tags: N-terminal GST; dsDNA, one strand shown

The target in assay [1] is T1, FLI1 (Homo sapiens, UniProt Q01543 1-452).
T1 sequence: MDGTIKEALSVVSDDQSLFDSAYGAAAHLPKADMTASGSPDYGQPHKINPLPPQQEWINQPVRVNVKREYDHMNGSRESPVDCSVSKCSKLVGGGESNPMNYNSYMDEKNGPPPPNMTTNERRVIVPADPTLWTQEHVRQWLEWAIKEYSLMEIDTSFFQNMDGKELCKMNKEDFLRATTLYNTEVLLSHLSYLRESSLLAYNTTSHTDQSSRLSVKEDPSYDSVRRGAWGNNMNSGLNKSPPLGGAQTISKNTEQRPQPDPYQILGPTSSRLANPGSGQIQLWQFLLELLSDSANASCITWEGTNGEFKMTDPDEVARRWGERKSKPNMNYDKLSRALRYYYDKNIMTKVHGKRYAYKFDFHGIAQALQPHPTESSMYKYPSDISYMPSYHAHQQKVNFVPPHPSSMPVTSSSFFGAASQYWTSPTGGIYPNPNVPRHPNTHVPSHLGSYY
The gist of the method: (§1)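 After expression in yeast as GST fusions, human transcription factors were bound to glutathione beads, DNA-barcoded and mixed with a tag-only sample. The pools were incubated with 200 nmole of a 16-mer random double-stranded DNA library in Tris/NaCl/DTT/glycerol buffer (30 min, room temperature), washed and crosslinked with 0.1% formaldehyde. Proximity ligation with BsaI/T4 ligase ran for 1 h at 37 °C, before PCR amplification and sequencing on an Illumina NextSeq500. Binding signal is a hexamer's read frequency for a factor divided by its frequency for the tag-only sample.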

Assay [2] concerns the target T2, ELK1 (Homo sapiens, UniProt P19419 1-428).
T2 sequence: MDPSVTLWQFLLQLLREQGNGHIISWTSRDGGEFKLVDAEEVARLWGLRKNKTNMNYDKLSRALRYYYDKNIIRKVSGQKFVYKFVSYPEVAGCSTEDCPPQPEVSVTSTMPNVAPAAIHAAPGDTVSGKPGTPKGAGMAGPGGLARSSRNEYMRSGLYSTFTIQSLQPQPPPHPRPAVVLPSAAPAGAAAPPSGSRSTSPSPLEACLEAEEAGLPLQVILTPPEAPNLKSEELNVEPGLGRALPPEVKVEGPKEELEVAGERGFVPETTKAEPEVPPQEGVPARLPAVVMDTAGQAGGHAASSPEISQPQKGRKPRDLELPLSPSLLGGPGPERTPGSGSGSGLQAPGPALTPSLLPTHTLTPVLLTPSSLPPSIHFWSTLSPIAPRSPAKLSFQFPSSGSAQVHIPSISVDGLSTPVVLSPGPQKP
The gist of the method:
as §1

Assay [3] addresses T3, GABPA (Homo sapiens, UniProt Q06546 1-454).
T3 sequence: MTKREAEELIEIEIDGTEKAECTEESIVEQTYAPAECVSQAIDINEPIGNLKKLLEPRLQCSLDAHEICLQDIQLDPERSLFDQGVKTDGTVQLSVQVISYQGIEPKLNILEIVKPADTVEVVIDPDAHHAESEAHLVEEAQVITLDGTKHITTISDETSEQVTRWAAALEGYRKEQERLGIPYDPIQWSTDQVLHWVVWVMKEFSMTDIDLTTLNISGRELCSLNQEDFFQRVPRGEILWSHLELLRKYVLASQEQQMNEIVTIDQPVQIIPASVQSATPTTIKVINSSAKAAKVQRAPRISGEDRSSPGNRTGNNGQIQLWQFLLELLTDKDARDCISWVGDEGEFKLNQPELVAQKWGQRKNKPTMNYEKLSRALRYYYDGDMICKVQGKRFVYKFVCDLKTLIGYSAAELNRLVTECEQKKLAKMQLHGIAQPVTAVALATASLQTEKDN
Summed up: as §1

The target in assay [4] is T4, ERG (Homo sapiens, UniProt P11308 1-479).
T4 sequence: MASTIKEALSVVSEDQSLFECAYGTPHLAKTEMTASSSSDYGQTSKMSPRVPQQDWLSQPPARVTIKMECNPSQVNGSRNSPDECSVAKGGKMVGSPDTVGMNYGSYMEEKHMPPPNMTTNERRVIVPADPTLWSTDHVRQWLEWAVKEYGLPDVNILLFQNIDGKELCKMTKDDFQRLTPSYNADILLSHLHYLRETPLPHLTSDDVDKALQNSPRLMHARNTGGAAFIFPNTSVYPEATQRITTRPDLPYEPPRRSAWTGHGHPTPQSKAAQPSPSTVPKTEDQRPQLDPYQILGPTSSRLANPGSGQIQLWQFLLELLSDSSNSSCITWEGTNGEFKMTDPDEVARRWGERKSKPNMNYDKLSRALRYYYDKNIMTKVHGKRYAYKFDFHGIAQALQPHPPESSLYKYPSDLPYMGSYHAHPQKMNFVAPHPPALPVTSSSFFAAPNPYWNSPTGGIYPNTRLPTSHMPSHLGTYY
The gist of the method: as §1

In assay [5] the target is ELF1 (Homo sapiens, UniProt P32519 1-619). The gist of the method: as §1
ELF1, sequence (P32519 whole entry): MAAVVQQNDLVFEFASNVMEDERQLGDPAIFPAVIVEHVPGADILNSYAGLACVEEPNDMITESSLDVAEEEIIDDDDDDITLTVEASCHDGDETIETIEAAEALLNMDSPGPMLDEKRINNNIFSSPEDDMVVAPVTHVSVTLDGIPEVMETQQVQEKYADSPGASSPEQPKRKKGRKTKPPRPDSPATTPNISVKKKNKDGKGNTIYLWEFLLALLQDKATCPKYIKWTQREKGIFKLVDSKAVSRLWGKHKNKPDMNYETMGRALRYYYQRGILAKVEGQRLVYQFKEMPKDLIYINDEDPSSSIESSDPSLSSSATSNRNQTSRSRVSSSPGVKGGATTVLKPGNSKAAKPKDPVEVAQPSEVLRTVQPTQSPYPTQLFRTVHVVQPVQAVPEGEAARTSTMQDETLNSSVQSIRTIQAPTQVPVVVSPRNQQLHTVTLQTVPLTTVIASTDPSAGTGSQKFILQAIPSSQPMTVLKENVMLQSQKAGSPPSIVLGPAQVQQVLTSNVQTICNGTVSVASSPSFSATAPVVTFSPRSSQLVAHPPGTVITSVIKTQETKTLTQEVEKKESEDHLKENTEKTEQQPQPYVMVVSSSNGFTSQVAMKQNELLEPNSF
The target in assay [6] is T5, EHF (Homo sapiens, UniProt Q9NZC4 1-300).
T5 sequence: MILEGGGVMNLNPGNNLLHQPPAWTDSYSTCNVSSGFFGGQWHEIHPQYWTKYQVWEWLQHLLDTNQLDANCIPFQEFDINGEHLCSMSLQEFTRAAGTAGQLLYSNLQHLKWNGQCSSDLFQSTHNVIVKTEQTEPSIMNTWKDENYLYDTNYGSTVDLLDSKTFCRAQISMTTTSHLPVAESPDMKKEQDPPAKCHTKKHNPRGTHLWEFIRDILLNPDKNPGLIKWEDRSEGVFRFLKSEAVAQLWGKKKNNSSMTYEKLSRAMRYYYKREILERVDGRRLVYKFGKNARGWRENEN
The gist of the method: as §1

In assay [7] the target is SPI1 (Homo sapiens, UniProt P17947 1-270). Summed up: as §1
In assay [8] the target is SPIB (Homo sapiens, UniProt Q01892 1-262). The gist of the method: as §1
SPIB, sequence (Q01892 whole entry): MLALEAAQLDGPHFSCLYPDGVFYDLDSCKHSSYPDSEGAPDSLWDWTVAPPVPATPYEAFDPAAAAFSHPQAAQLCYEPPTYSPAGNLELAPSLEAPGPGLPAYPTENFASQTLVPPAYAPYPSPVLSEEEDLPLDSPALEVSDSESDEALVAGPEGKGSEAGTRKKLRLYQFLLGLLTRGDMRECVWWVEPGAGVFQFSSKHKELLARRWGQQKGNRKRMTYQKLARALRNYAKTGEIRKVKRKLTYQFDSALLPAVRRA
The target in assay [9] is T6, ELK3 (Homo sapiens, UniProt P41970 1-407).
T6 sequence: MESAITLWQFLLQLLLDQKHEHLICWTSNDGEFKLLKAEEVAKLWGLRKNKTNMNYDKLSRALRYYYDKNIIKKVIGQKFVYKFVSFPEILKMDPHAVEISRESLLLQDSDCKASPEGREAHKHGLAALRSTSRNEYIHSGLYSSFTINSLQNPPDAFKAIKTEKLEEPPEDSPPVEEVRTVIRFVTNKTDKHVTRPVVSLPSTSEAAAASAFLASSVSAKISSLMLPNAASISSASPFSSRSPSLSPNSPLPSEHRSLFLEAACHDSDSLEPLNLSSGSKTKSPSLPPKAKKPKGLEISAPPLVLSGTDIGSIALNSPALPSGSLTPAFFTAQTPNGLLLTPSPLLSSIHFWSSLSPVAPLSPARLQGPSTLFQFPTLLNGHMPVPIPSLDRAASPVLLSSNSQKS
Summed up: as §1

With TTTACC, the binding signal was 1.28 fold enrichment (6-mer frequency, TF over GST control) in assay [1]; 1.2 fold enrichment (6-mer frequency, TF over GST control) in assay [2]; 1.24 fold enrichment (6-mer frequency, TF over GST control) in assay [3]; 1.18 fold enrichment (6-mer frequency, TF over GST control) in assay [4]; 1.23 fold enrichment (6-mer frequency, TF over GST control) in assay [5]; 1.31 fold enrichment (6-mer frequency, TF over GST control) in assay [6]. The binding signal in [7] was 1.17 fold enrichment (6-mer frequency, TF over GST control); in assay [8] it was 1.21 fold enrichment (6-mer frequency, TF over GST control); in assay [9] it was 1.37 fold enrichment (6-mer frequency, TF over GST control).

The record behind these values is paper PMC7862700, “An all-to-all approach to the identification of sequence-specific readers for epigenetic DNA modifications on cytosine”.
